We go through 2 sequences from publication PMC7862700, “An all-to-all approach to the identification of sequence-specific readers for epigenetic DNA modifications on cytosine”.

Common to all, as to assay: DAPPL (digital affinity profiling via proximity ligation, sequencing); 10 mM Tris-HCl pH 7.5, 50 mM NaCl, 1 mM DTT, 4% glycerol, room temperature, 30 min; GST-TFs on glutathione beads, 16-mer random dsDNA library, 0.1% formaldehyde crosslink after washing; high values mean tight binding
Holding throughout (details): protein: recombinant; tags: N-terminal GST; dsDNA, one strand shown

One assay concerns the target T1, FLI1 (Homo sapiens, UniProt Q01543 1-452).
T1 sequence: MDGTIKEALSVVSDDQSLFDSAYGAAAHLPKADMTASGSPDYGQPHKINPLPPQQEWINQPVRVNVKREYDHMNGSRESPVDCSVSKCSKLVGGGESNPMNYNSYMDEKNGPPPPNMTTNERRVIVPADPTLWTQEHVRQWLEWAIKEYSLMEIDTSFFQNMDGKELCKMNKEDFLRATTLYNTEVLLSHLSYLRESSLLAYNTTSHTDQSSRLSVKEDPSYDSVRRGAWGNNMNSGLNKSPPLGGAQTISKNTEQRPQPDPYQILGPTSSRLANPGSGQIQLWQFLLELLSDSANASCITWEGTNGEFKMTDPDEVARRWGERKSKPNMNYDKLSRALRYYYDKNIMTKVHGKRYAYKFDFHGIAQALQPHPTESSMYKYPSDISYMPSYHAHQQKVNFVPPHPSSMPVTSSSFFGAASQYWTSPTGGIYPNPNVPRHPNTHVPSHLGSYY
Summed up: (§1)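 A tag-only sample was pooled with DNA-barcoded human transcription factors that had been expressed in yeast as GST fusions and captured on glutathione beads. The pools were incubated for 30 min at room temperature with 200 nmole of a random double-stranded 16-mer DNA library in Tris/NaCl/DTT/glycerol buffer, then washed, crosslinked with 0.1% formaldehyde, proximity-ligated (BsaI/T4 ligase, 1 h, 37 °C), PCR-amplified and sequenced on an Illumina NextSeq500. Binding signal is each hexamer's read frequency for a factor divided by its frequency for the tag-only sample.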

The next assay deals with T2, ELK1 (Homo sapiens, UniProt P19419 1-428).
T2 sequence: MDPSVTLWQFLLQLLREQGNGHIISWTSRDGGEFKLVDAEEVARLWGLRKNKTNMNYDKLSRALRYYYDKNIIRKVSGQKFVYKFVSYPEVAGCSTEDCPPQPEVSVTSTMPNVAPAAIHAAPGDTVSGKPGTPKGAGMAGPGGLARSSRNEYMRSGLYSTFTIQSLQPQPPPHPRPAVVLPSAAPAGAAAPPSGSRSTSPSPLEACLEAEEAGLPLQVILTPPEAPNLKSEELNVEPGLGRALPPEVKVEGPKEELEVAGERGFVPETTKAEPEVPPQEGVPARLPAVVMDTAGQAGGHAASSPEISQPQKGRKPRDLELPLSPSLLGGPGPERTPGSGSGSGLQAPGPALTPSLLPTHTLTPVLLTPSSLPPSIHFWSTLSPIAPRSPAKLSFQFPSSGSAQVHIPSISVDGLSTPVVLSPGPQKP
Summed up: as §1

For a further assay, the target named is T3, GABPA (Homo sapiens, UniProt Q06546 1-454).
T3 sequence: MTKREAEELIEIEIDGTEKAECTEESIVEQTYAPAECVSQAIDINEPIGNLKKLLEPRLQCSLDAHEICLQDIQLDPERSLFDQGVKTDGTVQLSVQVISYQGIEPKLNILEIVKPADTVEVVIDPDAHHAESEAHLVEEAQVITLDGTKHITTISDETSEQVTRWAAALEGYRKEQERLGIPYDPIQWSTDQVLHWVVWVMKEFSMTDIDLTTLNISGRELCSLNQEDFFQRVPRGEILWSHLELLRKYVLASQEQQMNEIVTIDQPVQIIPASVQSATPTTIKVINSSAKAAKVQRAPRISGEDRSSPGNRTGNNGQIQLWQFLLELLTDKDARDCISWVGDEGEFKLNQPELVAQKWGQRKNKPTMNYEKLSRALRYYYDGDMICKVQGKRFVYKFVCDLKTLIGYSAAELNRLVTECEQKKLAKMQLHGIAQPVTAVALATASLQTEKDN
Summed up:
as §1

A further assay concerns the target T4, ERG (Homo sapiens, UniProt P11308 1-479).
T4 sequence: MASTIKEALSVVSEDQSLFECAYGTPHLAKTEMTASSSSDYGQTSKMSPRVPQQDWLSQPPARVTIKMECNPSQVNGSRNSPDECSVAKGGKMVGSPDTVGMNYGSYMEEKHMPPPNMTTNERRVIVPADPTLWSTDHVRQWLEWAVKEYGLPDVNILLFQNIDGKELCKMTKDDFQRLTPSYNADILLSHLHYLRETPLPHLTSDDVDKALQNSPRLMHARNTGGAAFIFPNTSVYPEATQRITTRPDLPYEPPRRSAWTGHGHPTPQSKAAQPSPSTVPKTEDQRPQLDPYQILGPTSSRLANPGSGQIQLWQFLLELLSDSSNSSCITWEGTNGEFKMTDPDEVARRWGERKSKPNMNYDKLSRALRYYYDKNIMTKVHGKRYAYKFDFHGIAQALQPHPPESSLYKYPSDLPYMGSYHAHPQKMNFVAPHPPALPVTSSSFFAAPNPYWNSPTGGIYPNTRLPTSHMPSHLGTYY
The method, boiled down:
as §1

A further assay deals with ELF1 (Homo sapiens, UniProt P32519 1-619). Summed up: as §1
A further assay deals with T5, EHF (Homo sapiens, UniProt Q9NZC4 1-300).
T5 sequence: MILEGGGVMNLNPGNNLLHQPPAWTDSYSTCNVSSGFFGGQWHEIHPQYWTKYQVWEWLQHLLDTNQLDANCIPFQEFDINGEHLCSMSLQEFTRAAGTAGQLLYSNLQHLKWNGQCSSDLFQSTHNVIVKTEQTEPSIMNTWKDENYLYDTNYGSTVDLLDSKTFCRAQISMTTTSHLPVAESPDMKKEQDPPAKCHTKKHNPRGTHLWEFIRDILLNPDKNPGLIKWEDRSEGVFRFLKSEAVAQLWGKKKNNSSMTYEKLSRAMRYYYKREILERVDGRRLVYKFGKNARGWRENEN
The method, boiled down: as §1

The next assay has as its target SPI1 (Homo sapiens, UniProt P17947 1-270). The method, boiled down:
as §1

Another assay deals with SPIB (Homo sapiens, UniProt Q01892 1-262). Summed up:
as §1

For a further assay, the target named is T6, ELK3 (Homo sapiens, UniProt P41970 1-407).
T6 sequence: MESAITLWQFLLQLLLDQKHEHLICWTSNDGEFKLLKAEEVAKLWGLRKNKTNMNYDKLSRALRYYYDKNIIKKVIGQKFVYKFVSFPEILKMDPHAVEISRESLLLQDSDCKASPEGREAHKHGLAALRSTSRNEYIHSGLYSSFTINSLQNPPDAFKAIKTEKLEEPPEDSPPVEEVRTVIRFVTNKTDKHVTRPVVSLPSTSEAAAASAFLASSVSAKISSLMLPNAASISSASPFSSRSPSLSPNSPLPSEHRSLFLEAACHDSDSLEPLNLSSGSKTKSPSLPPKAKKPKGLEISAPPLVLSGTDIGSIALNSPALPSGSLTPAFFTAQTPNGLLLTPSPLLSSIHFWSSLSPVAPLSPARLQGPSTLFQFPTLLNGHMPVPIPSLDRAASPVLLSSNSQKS
Summed up: as §1

Another assay deals with T7, FEV (Homo sapiens, UniProt Q99581 1-238).
T7 sequence: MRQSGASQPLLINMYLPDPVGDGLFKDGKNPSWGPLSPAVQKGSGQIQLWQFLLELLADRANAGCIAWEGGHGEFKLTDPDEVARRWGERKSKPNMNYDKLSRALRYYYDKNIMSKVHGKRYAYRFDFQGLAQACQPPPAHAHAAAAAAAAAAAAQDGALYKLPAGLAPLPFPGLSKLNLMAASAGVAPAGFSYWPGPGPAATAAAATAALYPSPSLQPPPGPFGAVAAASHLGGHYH
The method, boiled down: as §1

Another assay addresses ETV5 (Homo sapiens, UniProt P41161 1-510). The method, boiled down: as §1
For the next assay, the target named is T8, SPIC (Homo sapiens, UniProt Q8N5J4 1-248).
T8 sequence: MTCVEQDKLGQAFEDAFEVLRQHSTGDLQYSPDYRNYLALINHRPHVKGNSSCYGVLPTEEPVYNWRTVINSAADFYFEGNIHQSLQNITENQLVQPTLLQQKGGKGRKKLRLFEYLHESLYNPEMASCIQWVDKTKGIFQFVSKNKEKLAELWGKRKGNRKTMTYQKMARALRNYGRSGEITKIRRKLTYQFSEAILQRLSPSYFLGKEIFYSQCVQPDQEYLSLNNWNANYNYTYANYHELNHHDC
The method, boiled down: as §1

In the next assay the target is ELF4 (Homo sapiens, UniProt Q99607 1-663). Summed up: as §1
A further assay deals with T9, ELK4 (Homo sapiens, UniProt P28324-2 1-405).
T9 sequence: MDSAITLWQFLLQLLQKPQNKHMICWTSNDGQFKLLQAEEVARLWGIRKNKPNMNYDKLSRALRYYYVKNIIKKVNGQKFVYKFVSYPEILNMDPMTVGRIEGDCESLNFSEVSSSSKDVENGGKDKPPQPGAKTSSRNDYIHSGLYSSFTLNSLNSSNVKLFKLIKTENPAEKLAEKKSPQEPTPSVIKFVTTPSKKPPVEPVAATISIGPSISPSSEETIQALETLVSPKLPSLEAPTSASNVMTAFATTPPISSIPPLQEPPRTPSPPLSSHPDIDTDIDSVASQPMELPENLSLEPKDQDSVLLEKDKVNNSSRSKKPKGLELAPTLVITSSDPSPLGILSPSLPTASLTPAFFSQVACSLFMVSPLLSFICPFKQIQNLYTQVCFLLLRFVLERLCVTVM
The method, boiled down: as §1

For a further assay, the target named is T10, ETV2 (Homo sapiens, UniProt O00321 1-342).
T10 sequence: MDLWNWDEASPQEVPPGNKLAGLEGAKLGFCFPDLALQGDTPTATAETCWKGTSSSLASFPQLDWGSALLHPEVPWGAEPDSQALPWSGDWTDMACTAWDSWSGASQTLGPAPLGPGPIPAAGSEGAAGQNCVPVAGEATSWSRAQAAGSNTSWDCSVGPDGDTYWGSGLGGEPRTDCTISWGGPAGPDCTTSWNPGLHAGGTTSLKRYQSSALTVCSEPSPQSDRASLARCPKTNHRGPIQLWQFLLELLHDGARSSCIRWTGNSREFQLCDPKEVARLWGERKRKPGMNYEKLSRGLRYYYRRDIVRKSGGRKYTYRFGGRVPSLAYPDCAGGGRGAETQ
The method, boiled down:
as §1

For the next assay, the target named is T11, ELF3 (Homo sapiens, UniProt P78545 1-371).
T11 sequence: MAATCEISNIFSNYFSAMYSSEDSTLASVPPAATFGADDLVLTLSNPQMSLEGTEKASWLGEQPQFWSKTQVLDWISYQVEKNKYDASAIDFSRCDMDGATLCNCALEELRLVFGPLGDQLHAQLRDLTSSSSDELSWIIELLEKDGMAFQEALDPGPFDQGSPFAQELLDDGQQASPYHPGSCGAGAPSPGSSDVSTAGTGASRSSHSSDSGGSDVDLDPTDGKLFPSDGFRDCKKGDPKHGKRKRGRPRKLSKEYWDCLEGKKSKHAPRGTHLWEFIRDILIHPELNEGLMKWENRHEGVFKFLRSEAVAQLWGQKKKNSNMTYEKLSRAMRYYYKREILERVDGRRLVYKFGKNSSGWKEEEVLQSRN
The method, boiled down: as §1

For a further assay, the target named is ETV1 (Homo sapiens, UniProt P50549 1-477). Summed up:
as §1

Sequence of ELF4 (Q99607 whole entry): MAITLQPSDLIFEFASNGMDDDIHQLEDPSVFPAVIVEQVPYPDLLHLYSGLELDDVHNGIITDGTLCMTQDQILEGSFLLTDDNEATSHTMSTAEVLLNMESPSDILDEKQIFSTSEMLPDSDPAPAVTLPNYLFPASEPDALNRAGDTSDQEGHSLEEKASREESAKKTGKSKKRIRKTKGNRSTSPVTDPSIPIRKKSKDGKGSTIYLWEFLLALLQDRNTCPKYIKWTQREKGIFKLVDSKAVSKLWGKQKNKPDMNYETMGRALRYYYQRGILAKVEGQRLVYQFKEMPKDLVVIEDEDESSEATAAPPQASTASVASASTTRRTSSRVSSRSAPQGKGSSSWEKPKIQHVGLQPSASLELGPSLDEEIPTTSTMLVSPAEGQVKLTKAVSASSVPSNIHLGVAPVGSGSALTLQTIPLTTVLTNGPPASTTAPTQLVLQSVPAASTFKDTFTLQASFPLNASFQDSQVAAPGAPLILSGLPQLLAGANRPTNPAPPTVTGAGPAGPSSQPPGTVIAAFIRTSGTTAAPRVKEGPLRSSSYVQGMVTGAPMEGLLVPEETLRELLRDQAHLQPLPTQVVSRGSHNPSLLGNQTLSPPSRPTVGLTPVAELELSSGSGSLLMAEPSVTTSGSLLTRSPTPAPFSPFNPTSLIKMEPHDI
Sequence of ETV1 (P50549 whole entry): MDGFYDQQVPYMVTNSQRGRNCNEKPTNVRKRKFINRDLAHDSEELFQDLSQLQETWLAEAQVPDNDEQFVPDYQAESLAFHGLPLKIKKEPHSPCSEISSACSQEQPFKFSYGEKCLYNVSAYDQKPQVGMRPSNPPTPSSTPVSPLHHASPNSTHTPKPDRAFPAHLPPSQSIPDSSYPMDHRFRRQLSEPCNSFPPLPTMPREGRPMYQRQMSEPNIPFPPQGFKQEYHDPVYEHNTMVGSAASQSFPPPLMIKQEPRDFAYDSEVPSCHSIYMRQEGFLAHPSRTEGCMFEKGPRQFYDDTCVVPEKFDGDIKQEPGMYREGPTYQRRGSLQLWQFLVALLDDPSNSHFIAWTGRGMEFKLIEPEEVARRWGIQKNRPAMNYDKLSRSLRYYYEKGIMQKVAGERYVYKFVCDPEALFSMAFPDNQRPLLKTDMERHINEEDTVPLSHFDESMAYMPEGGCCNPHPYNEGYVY
Sequence of ELF1 (P32519 whole entry): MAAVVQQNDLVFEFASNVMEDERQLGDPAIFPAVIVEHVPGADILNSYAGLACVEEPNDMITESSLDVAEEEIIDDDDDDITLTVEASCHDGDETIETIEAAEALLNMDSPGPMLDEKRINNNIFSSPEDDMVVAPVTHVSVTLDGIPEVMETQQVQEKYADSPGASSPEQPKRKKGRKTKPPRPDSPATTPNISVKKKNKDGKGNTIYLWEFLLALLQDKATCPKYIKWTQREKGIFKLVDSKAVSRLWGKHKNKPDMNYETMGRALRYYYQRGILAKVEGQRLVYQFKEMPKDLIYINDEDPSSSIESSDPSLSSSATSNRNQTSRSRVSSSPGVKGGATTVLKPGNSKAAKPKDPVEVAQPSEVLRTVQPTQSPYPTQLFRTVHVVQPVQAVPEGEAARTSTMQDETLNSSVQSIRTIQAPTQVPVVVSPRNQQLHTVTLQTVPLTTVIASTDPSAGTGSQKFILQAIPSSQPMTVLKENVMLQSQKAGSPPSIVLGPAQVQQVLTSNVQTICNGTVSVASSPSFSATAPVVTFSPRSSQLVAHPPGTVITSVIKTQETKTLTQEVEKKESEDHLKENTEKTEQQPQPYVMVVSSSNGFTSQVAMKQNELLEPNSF
Sequence of SPIB (Q01892 whole entry): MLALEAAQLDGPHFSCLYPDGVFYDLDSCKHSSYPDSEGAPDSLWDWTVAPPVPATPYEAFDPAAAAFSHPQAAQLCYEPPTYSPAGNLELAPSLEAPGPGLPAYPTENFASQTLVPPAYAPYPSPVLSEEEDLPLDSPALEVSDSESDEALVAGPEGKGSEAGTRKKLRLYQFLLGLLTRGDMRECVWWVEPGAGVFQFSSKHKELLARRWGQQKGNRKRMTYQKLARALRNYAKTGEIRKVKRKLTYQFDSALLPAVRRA
Sequence of ETV5 (P41161 whole entry): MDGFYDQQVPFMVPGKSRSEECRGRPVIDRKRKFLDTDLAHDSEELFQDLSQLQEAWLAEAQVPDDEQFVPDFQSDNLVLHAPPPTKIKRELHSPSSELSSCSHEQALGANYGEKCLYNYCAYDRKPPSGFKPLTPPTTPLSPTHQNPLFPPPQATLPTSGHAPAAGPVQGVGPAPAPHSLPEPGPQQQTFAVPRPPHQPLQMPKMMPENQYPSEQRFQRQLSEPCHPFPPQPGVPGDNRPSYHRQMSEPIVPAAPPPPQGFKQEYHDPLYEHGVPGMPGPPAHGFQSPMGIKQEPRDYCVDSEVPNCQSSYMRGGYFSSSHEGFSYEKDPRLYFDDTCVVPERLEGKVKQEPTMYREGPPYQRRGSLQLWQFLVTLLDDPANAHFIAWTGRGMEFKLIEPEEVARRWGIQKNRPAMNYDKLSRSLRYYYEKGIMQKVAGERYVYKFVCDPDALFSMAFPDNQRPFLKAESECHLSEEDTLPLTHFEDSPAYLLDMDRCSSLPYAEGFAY

On to AACCGG, for which the binding signal with FLI1 was 1.43 fold enrichment (6-mer frequency, TF over GST control); in the assay with ELK1, 1.58 fold enrichment (6-mer frequency, TF over GST control); with GABPA, 1.33 fold enrichment (6-mer frequency, TF over GST control); with ERG it was 1.73 fold enrichment (6-mer frequency, TF over GST control); with ELF1 it was 1.46 fold enrichment (6-mer frequency, TF over GST control); with EHF, 1.5 fold enrichment (6-mer frequency, TF over GST control). Further, the binding signal in the assay with SPI1 is 1.7 fold enrichment (6-mer frequency, TF over GST control); in the assay with SPIB, 1.64 fold enrichment (6-mer frequency, TF over GST control); in the assay with ELK3, 1.54 fold enrichment (6-mer frequency, TF over GST control); with FEV, 2.35 fold enrichment (6-mer frequency, TF over GST control); with ETV5, 1.53 fold enrichment (6-mer frequency, TF over GST control); with SPIC it was 1.4 fold enrichment (6-mer frequency, TF over GST control). For the same sequence, the binding signal in the assay with ELF4 is 1.31 fold enrichment (6-mer frequency, TF over GST control); in the assay with ELK4, 1.26 fold enrichment (6-mer frequency, TF over GST control); in the assay with ETV2, 1.45 fold enrichment (6-mer frequency, TF over GST control); with ELF3, 1.36 fold enrichment (6-mer frequency, TF over GST control); in the assay with ETV1 it was 1.69 fold enrichment (6-mer frequency, TF over GST control).

As for GTCCTT, the binding signal with FLI1 is 1.16 fold enrichment (6-mer frequency, TF over GST control); with ELK1, 1.2 fold enrichment (6-mer frequency, TF over GST control); with GABPA, 1.28 fold enrichment (6-mer frequency, TF over GST control); in the assay with ERG, 1.22 fold enrichment (6-mer frequency, TF over GST control); with ELF1, 1.26 fold enrichment (6-mer frequency, TF over GST control); in the assay with EHF it was 1.28 fold enrichment (6-mer frequency, TF over GST control). For the same sequence, the binding signal is 1.29 fold enrichment (6-mer frequency, TF over GST control) in the assay with SPI1; 1.34 fold enrichment (6-mer frequency, TF over GST control) with SPIB; 1.25 fold enrichment (6-mer frequency, TF over GST control) with ELK3; 1.29 fold enrichment (6-mer frequency, TF over GST control) with FEV; 1.19 fold enrichment (6-mer frequency, TF over GST control) in the assay with ETV5; 1.23 fold enrichment (6-mer frequency, TF over GST control) in the assay with SPIC. In addition, the binding signal with ELF4 was 1.21 fold enrichment (6-mer frequency, TF over GST control); with ELK4 it was 1.15 fold enrichment (6-mer frequency, TF over GST control); with ETV2 it was 1.31 fold enrichment (6-mer frequency, TF over GST control); in the assay with ELF3, 1.16 fold enrichment (6-mer frequency, TF over GST control); in the assay with ETV1, 1.13 fold enrichment (6-mer frequency, TF over GST control).
